A short description of test [1]: cAMP Responsive Elements (CRE) small molecule antagonists, cell-based qHTS assay: qHTS cell viability counter screen (AID 2060913). Note: nearly all actives have a fitted effect of over 40% in size. The procedure, abridged:
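Steps: cells plated and held 18 hrs at 37 C/5% CO2; compounds and NKH477 (0.25 uM final) added; 3 hrs incubation; reporter substrate read; CellTiter-Glo added to measure cytotoxicity by luminescence.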
Background: qHTS replaces the single test concentration by a dilution series.

Test [2] can be described thus: cAMP Responsive Elements (CRE) small molecule agonists, cell-based qHTS assay: qHTS cell viability counter screen (AID 2060914). Note: nearly all actives have a fitted effect of over 50% in size. The procedure, abridged: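 Luminescence read-out (CellTiter-Glo, 30 min RT) of ATP-based viability in CRE-bla HEK 293T cells, run in the same wells as the β-lactamase reporter assay after 3 h compound treatment at 37 °C.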

Structures are written as SMILES. Inconclusive results are not listed. A number with no mark means an inactive call. Calls of active or inactive are those of the source. Calls come from the whole dose curve; as a rule, active = well fitted cell-killing curve with a large enough effect in the repeat runs; inconclusive = weak or mixed curves, or effect the other way; inactive = flat fitted curve, though single readings scatter.
% is set by controls: 0 for no effect and ±100 for the full control effect.

With `CC1=C(/C=C/C(C)=C/C=C/C(C)=C\C(=O)O)C(C)(C)CCC1`, the Potency entry in test [1] and in test [2] was “inactive” throughout.
On to `Cc1ccc(N(CCO)CCO)cc1`, for which the Potency result in test [1] and in test [2] was “inactive” throughout.
For the compound `COc1cc(C(=S)N2CCOCC2)cc(OC)c1OC`, the Potency entry in test [1] and in test [2] was “inactive” each time.
With `CC(C)(C)c1nnc(NS(=O)(=O)c2ccccc2)s1`, the Potency result in test [1] and in test [2] was “inactive” throughout.
As for `NNc1nncc2ccccc12`, the Potency result in test [1] and in test [2] was “inactive” each time.
Regarding `CCOC(=O)NNc1ccc(N(CC)CC(C)O)nn1` (stereo not given), the Potency result in test [1] and in test [2] was “inactive” in each case.
For `CSc1ccc(/C=C2/C(C)=C(CC(=O)O)c3cc(F)ccc32)cc1`, the Potency entry in test [1] and in test [2] was “inactive” each time.
Turning to `CCC1(c2cnc[nH]2)Cc2ccccc2C1`, the Potency result in test [1] and in test [2] was “inactive” each time.
`Cc1cccc(C)c1NC(=O)CN1CCCC1`: the Potency result in test [1] and in test [2] was “inactive” each time.
With `O=C1CCCCCO1`, the Potency entry in test [1] and in test [2] was “inactive” throughout.
Take `O`: the Potency result in test [1] and in test [2] was “inactive” throughout.
`Cc1cc(=O)n(-c2ccccc2)n1C`: the Potency result in test [1] and in test [2] was “inactive” each time.
Regarding `COC(=O)c1ccc(C(=O)O)cc1`, the Potency result in test [1] and in test [2] was “inactive” each time.
Turning to `CCOC(C)OCC`, the Potency result in test [1] and in test [2] was “inactive” in each case.
`NC(Cc1ccc(F)cc1)C(=O)O` (stereo not given): the viability change, negative = cytotoxic in test [1] is 19.3% [at 8.39 µM]. Further, the activity change, negative = cytotoxicity in test [2] was 0.316% [at 8.39 µM].
For `O=C1CCCC1`, the Potency result in test [1] and in test [2] was “inactive” in each case.
As for `CC(c1cc2ccccc2s1)N(O)C(N)=O` (stereo not given), the Potency entry in test [1] and in test [2] was “inactive” in each case.
Regarding `CCCCCCC=O`, the Potency entry in test [1] and in test [2] was “inactive” throughout.
For the compound `CCCC(CC)CCCCCCCN` (stereo not given), the Potency result in test [1] and in test [2] was “inactive” in each case.
`O=C1CCN(c2ccccc2)N1`: the Potency result in test [1] and in test [2] was “inactive” each time.
With `COc1cccc(OC)c1C(=O)N[C@@H]1C(=O)N2[C@@H]1SC(C)(C)[C@@H]2C(=O)O`, the Potency entry in test [1] and in test [2] was “inactive” in each case.
With `CN1CCCC(n2nc(Cc3ccc(Cl)cc3)c3ccccc3c2=O)CC1` (stereo not given), the Potency entry in test [1] and in test [2] was “inactive” throughout.
Consider `O=C(Cn1ccnc1[N+](=O)[O-])NCCO`, for which the Potency entry in test [1] and in test [2] was “inactive” in each case.
With `Cc1ccc(Nc2nccc(N(C)c3ccc4c(C)n(C)nc4c3)n2)cc1S(N)(=O)=O`, the Potency entry in test [1] and in test [2] was “inactive” in each case.
As for `CC1=C(/C=C/C(C)=C/C=C/C(C)=C/CO)C(C)(C)CCC1`, the Potency entry in test [1] and in test [2] was “inactive” throughout.
Turning to `COc1cc2c(cc1OC)CN(C(=O)[C@H](C)N[C@@H](CCc1ccccc1)C(=O)O)[C@H](C(=O)O)C2`, the Potency result in test [1] and in test [2] was “inactive” throughout.
`CCCCCCCCCCCSCC(=O)O`: the Potency result in test [1] and in test [2] was “inactive” each time.
Take `Cc1cc(C)c(S(=O)(=O)O)cc1N=Nc1cc(S(=O)(=O)O)c2ccccc2c1O`: the Potency entry in test [1] and in test [2] was “inactive” each time.
`CC(C)CCCC(C)N` (stereo not given): the Potency entry in test [1] and in test [2] was “inactive” in each case.
For the compound `C=C(C)C(=O)OCC(C)O` (stereo not given), the Potency result in test [1] and in test [2] was “inactive” in each case.
Consider `Nc1cc([N+](=O)[O-])ccc1C(=O)O`, for which the Potency result in test [1] and in test [2] was “inactive” each time.
`O=C(O)c1cc(Br)c(O)c(Br)c1`: the Potency result in test [1] and in test [2] was “inactive” each time.
Turning to `C=C1C[C@@]23CC[C@H]4[C@@](C)(CCC[C@@]4(C)C(=O)O[C@@H]4O[C@H](CO)[C@@H](O)[C@H](O)[C@H]4O)[C@@H]2CC[C@]1(O[C@@H]1O[C@H](CO)[C@@H](O)[C@H](O[C@@H]2O[C@H](CO)[C@@H](O)[C@H](O)[C@H]2O)[C@H]1O[C@@H]1O[C@H](CO)[C@@H](O)[C@H](O)[C@H]1O)C3`, the Potency entry in test [1] and in test [2] was “inactive” in each case.
As to `CC(=O)c1ccccc1`, the Potency entry in test [1] and in test [2] was “inactive” throughout.
In the case of `CCO[Si](CCCSSSSCCC[Si](OCC)(OCC)OCC)(OCC)OCC`, the Potency entry in test [1] and in test [2] was “inactive” in each case.
`CN(C)CCC[C@@]1(c2ccc(F)cc2)OCc2cc(C#N)ccc21`: the Potency entry in test [1] and in test [2] was “inactive” each time.
For the compound `CCOC(=O)c1ccc(O)cc1`, the Potency entry in test [1] and in test [2] was “inactive” throughout.
In the case of `CC(=O)OCC(=O)[C@H]1CC[C@H]2[C@@H]3CCC4=CC(=O)CC[C@]4(C)[C@H]3CC[C@]12C`, the Potency entry in test [1] and in test [2] was “inactive” in each case.
On to `CC(C)(C)c1ccc(O)c(O)c1`, for which the Potency result in test [1] and in test [2] was “inactive” throughout.
As for `COc1nc(C)nc(NC(=O)NS(=O)(=O)c2ccccc2OCCCl)n1`, the Potency entry in test [1] and in test [2] was “inactive” throughout.
Consider `OCCOCCN1CCN(C(c2ccccc2)c2ccc(Cl)cc2)CC1` (stereo not given), for which the Potency entry in test [1] and in test [2] was “inactive” each time.
In the case of `CC(C)=CCC[C@H](C)CCO`, the Potency result in test [1] and in test [2] was “inactive” throughout.
As for `OC/C=C/CO`, the Potency entry in test [1] and in test [2] was “inactive” throughout.
As for `CC/C=C\CCOC(=O)c1ccccc1O`, the Potency entry in test [1] and in test [2] was “inactive” each time.
For the compound `COc1ccc(/C(C)=C/C(=O)O)c(OC)c1`, the Potency result in test [1] and in test [2] was “inactive” in each case.
With `CC(C)(C)C1CCC(O)CC1` (stereo not given), the Potency entry in test [1] and in test [2] was “inactive” each time.
In the case of `COc1cc2c(cc1OC)C(C(C(=O)N(CCc1ccc(OC)c(OC)c1OC)CCc1ccc(OC)c(OC)c1OC)c1ccccc1)=NCC2` (stereo not given), the Potency entry in test [1] and in test [2] was “inactive” throughout.
As for `CCCC1CCCC(=O)O1` (stereo not given), the Potency result in test [1] and in test [2] was “inactive” throughout.
For `Cc1ccc(OC(=O)CC(C)C)cc1`, the Potency entry in test [1] and in test [2] was “inactive” each time.
Consider `O=C(O)CCCCCCCCC(=O)O`, for which the Potency result in test [1] and in test [2] was “inactive” throughout.

These data come from PubChem BioAssay (Tox21).
